C1s block = complement C1s protease inhibitors, primary screen, biochemical, 10-compound mixtures | mean inhibition % of two 10-compound mixtures (hits give high values), % at 5 µM (by protocol) | Complement C1s subcomponent (Homo sapiens), P09871 | 62,000 tested, 0.16% active | purified C1s, fluorogenic AMC substrate, pooled mixtures;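 active means inhibition above 20% in each of the two 10-compound mixture wells holding the compound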;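 further: 0% = enzyme wells lacking compound mixture and 100% = no-enzyme blank wells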
WNV NS2B-NS3 inh = inhibitors of WNV NS2B-NS3 protease, primary screen, biochemical, fluorogenic substrate; Genome polyprotein (West Nile virus), P06935; fluorogenic substrate Ex360/Em465; hits give low values; AID 577, 2007; z-score (no concentration beside the values); 65,000 tested, 0.18% active; in the data active means z-score below about -3
MMP13 inh = human MMP13 inhibitors, primary screen, biochemical, FRET peptide cleavage; inhibition, % at 4 µM; 65,000 tested, 0.07% active; MMP-13 fTHP FRET cleavage, Mca fluorescence;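 active means inhibition above the mean of compound-free control plate wells plus 3 SD, cut at about 14% in these data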;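 further: 0% = DMSO wells and 100% = wells with reference MMP-13 inhibitor after basal subtraction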
FXIIa mix inh = human factor XIIa inhibitors, primary screen, biochemical, pooled compound mixtures, fluorogenic substrate; purified FXIIa; 62,000 tested, 0.2% active; AID 684, 2007; inhibition, % at 5 µM;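 further: 0% = enzyme without compound and 100% = no enzyme blank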
FXIa inh mix = FXIa protease inhibitors in compound pools, primary screen, biochemical, 10-compound mixtures; 62,000 tested, 0.19% active; inhibition, % at 5 µM; AID 680, 2007; Coagulation factor XI (Homo sapiens), P03951; purified FXIa, fluorogenic substrate, pooled mixtures;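 further: each value is inhibition by a whole ten-compound pool holding the compound; 0% = enzyme with no mixture and 100% = wells lacking enzyme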
Target sequence (P03951 19-387 limits assumed): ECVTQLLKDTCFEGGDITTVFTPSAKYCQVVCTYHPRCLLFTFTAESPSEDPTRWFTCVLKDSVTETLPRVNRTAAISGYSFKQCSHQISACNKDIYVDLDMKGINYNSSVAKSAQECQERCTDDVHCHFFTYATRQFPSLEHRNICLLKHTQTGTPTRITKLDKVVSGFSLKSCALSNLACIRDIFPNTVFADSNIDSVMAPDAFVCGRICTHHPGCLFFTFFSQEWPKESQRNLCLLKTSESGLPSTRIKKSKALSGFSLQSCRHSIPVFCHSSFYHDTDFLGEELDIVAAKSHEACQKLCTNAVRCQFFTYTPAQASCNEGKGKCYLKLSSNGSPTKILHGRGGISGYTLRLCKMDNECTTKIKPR
Target sequence (P03951 388-625 limits assumed): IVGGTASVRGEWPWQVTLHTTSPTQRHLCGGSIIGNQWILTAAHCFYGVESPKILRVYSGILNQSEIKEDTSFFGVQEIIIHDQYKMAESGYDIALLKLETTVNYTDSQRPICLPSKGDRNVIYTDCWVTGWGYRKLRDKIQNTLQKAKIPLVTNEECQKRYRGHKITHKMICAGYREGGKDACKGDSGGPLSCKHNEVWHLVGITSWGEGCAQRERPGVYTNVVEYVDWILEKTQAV
CatG inh = human cathepsin G inhibitors, primary screen, biochemical, pooled compound mixtures, AMC fluorescence; inhibition, % at 5 µM (by protocol); P08311; purified enzyme, AMC-tetrapeptide fluorescence; 62,000 tested, 0.2% active;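 active means inhibition above 20% in each of the two mixture wells holding the compound; inactive means inhibition of 20% or less in either well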;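 further: 0% = enzyme control without mixture and 100% = blank lacking enzyme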
An asterisk follows results filed as active; ! = not confirmed by another sample. Rows were chosen to be rich in hits. Some 0.82% of all compounds tested hit in one or more screens of this group. Unless noted, no stated cut-off is given here; in the data, active means inhibition above about 20% (passing the limit was not always enough); inactive means the rest.

O=C(Nc1ccc2oc(=O)ccc2c1)c1cccnc1 was read as C1s block 23.4*, WNV NS2B-NS3 inh -0.29, MMP13 inh 0.1, FXIIa mix inh -1.4, FXIa inh mix 16.0 and CatG inh 15.8.
Screening COc1cccc(-c2cc(C(=O)NCc3ccc(Cl)cc3)no2)c1 returned C1s block -34.3, WNV NS2B-NS3 inh 0.22, MMP13 inh -3.7, FXIIa mix inh -21.1, FXIa inh mix 19.4 and CatG inh 46.8.
COc1cc(C2CC(C(F)(F)F)n3ncc(C(=O)O)c3N2)cc(OC)c1OC (configuration not stated) was read as WNV NS2B-NS3 inh -5.78* and MMP13 inh -4.1.
Screening Cn1c2ccccc2c2nn(-c3ccccc3)c(=O)cc21 returned WNV NS2B-NS3 inh -3.54* and MMP13 inh -4.8.
For COc1ccc(C2CC(C(F)(F)F)n3ncc(C(=O)NCc4cccnc4)c3N2)cc1OC (configuration not stated) the results were C1s block 1.9, WNV NS2B-NS3 inh 0.86, MMP13 inh -1.1, FXIIa mix inh 0.7, FXIa inh mix 2.4 and CatG inh 8.9.
Screening COc1ccccc1N(CC(=O)NC1CCCC1)C(=O)CCC(=O)Nc1cc(C)on1 returned C1s block -4.2, WNV NS2B-NS3 inh -0.47, MMP13 inh -1.4, FXIIa mix inh 5.3, FXIa inh mix 1.6 and CatG inh -9.1.
Screening O=C(CN1C(=O)c2ccccc2C1=O)Nc1ccccc1C(=O)N1CCCC1 returned C1s block -2.8, WNV NS2B-NS3 inh 0.05, MMP13 inh 2.5, FXIIa mix inh 1.9, FXIa inh mix 3.7 and CatG inh 6.9.
`O=C(Nc1cccc(NC(=O)c2cccnc2)c1)c1cccnc1` gave C1s block 3.3, WNV NS2B-NS3 inh -0.45, MMP13 inh 4.7, FXIIa mix inh 2.3, FXIa inh mix 8.5 and CatG inh 7.0.
Screening CCOC(=O)Cc1nnc(NC(=O)C(CC)Sc2nnc3c4ccccc4n(C)c3n2)s1 (configuration not stated) returned C1s block 22.3*, WNV NS2B-NS3 inh -0.78, MMP13 inh 0.3, FXIIa mix inh -0.4, FXIa inh mix 11.7 and CatG inh 17.2.
For Cc1cccc(Cn2cnc3c(nnn3Cc3ccc(Cl)cc3)c2=O)c1 the results were C1s block -3.7, WNV NS2B-NS3 inh 0.05, MMP13 inh 4.3, FXIIa mix inh -0.2, FXIa inh mix 10.8 and CatG inh -0.1.
CS(=O)(=O)N(CC(=O)N1CCCCC1)C1CCCCC1 was read as C1s block 1.8, WNV NS2B-NS3 inh 1.13, MMP13 inh 6.2, FXIIa mix inh -16.6, FXIa inh mix -0.4 and CatG inh -0.3.
For O=C(O)c1cccc(NS(=O)(=O)c2ccc3nnn(O)c3c2)c1 the results were C1s block -12.4, WNV NS2B-NS3 inh -0.73, MMP13 inh -1.4, FXIIa mix inh 37.4*, FXIa inh mix 5.0 and CatG inh 1.4.
Screening COc1ccc(-n2c(=O)c3ccccc3n(CC(=O)NC3CCCC3)c2=O)cc1 returned C1s block -7.9, WNV NS2B-NS3 inh 1.4, MMP13 inh 2.1, FXIIa mix inh -5.2, FXIa inh mix 4.8 and CatG inh -1.9.
Screening CS(=O)(=O)c1cccc(C(=O)NCc2ccccc2)c1 returned C1s block 1.1, WNV NS2B-NS3 inh -0.8, MMP13 inh 4.0, FXIIa mix inh -19.7, FXIa inh mix 7.1 and CatG inh -1.5.
COc1cccc(CNC(=O)C2CCN(S(=O)(=O)c3ccc4c(c3)CCC(=O)N4)CC2)c1 was read as C1s block 5.7, WNV NS2B-NS3 inh -3.26*, MMP13 inh 3.4, FXIIa mix inh 5.5, FXIa inh mix 9.2 and CatG inh 10.1.
`COc1cccc(-c2cc(C(=O)NCCc3ccccc3)no2)c1` gave C1s block 15.5, WNV NS2B-NS3 inh -0.99, MMP13 inh 0.7, FXIIa mix inh 1.3, FXIa inh mix 4.5 and CatG inh 22.3*.
For COc1cccc(CNC(=O)C2CCN(S(=O)(=O)c3ccc(F)cc3)CC2)c1 the results were C1s block 5.9, WNV NS2B-NS3 inh -0.39, MMP13 inh 6.1, FXIIa mix inh 3.4, FXIa inh mix 5.4 and CatG inh 9.5.
Screening COc1ccc(C(=O)N2CCSC2=S)cc1OC returned C1s block 14.2, WNV NS2B-NS3 inh -0.96, MMP13 inh 2.5, FXIIa mix inh 2.2, FXIa inh mix 6.3 and CatG inh 3.1.
CNCCCN1c2ccccc2CCc2ccccc21 was read as C1s block -4.9, WNV NS2B-NS3 inh -6.73*!, MMP13 inh 7.0, FXIIa mix inh -2.3, FXIa inh mix -1.5 and CatG inh 2.2.
Screening CCOC(=O)N1CCC(NC(=O)c2cnc3n(c2=O)CCS3)CC1 returned C1s block -4.3, WNV NS2B-NS3 inh 0.14, MMP13 inh 1.1, FXIIa mix inh 10.6, FXIa inh mix -0.7 and CatG inh 21.8.
Cc1ccc(NC(=O)c2nnn(-c3cc(C)cc(C)c3)c2N)cc1 was read as C1s block 1.0, WNV NS2B-NS3 inh 1.22, MMP13 inh -4.8, FXIIa mix inh -2.1, FXIa inh mix 25.0 and CatG inh 37.8.
Screening O=C(O)c1cccc(NS(=O)(=O)c2ccc(Cl)c(C(=O)O)c2)c1 returned C1s block 14.7, WNV NS2B-NS3 inh -0.3, MMP13 inh -3.2, FXIIa mix inh 21.9*, FXIa inh mix 17.4 and CatG inh 24.2.
`CC(C)C(CC(=O)N1CCCCC1)C1CCOC(C)(C)C1` (configuration not stated) gave C1s block -11.2, MMP13 inh 6.7, FXIIa mix inh 16.3, FXIa inh mix 19.0 and CatG inh 27.8*.
`O=S(=O)(Nc1ccccc1F)c1ccc2nsnc2c1` gave C1s block 3.9, WNV NS2B-NS3 inh 2.68, MMP13 inh 0.3, FXIIa mix inh 20.9*, FXIa inh mix 2.1 and CatG inh -0.1.
`Cc1ccc(Cn2nnc3c(=O)n(Cc4cccc(C)c4)cnc32)cc1` gave WNV NS2B-NS3 inh 0.25 and MMP13 inh 14.0*.
`Cc1nc(N)sc1-c1csc(Nc2ccccn2)n1` gave C1s block -30.6, WNV NS2B-NS3 inh -2.62, MMP13 inh 11.5, FXIIa mix inh 3.2, FXIa inh mix 1.1 and CatG inh 6.7.
`COc1ccc(-c2cc(C(=O)NCc3ccc(Cl)cc3)no2)cc1OC` gave C1s block 7.2, WNV NS2B-NS3 inh 0.24, MMP13 inh -8.5, FXIIa mix inh 8.7, FXIa inh mix 13.6 and CatG inh 55.3*.

Source: PubChem (several laboratories)
